# ADAM10 inh = ADAM10 inhibition, QFRET primary screen; O14672; recombinant ADAM10, EDANS/DABCYL FRET peptide cleavage, 3 h; inhibition, % at 7 µM; 370,000 tested, 0.62% active; AID 720582;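 active = inhibition above a per-campaign cutoff equal to the mean of compounds falling between control-based bounds plus 3 SD, cut at about 20% in these data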;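 note: 0% = DMSO wells while the 100% control is not disclosed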
# ADAM17 inh = ADAM17 inhibition, QFRET primary screen | 370,000 tested, 0.83% active | AID 720648 | inhibition, % at 6.95 µM | recombinant ADAM17, EDANS/DABCYL FRET peptide cleavage;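 active = inhibition above the mean of compounds lying between control limits plus 3 SD, set per campaign, cut at about 8.5% in these data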;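 note: 0% = DMSO-only wells as the low control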
# PLC-beta3 inh = blocks human PLC-beta3 enzyme activity. Q01970. Purified PLC-beta3, fluorogenic substrate, fluorescence. inhibition, % at 12.2 µM. 370,000 tested, 0.18% active; in the data active = inhibition above about 11%;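 note: 0% = median of compound wells on plate and 100% = full blocker control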
# Target sequence (Q01970 whole entry, looked up): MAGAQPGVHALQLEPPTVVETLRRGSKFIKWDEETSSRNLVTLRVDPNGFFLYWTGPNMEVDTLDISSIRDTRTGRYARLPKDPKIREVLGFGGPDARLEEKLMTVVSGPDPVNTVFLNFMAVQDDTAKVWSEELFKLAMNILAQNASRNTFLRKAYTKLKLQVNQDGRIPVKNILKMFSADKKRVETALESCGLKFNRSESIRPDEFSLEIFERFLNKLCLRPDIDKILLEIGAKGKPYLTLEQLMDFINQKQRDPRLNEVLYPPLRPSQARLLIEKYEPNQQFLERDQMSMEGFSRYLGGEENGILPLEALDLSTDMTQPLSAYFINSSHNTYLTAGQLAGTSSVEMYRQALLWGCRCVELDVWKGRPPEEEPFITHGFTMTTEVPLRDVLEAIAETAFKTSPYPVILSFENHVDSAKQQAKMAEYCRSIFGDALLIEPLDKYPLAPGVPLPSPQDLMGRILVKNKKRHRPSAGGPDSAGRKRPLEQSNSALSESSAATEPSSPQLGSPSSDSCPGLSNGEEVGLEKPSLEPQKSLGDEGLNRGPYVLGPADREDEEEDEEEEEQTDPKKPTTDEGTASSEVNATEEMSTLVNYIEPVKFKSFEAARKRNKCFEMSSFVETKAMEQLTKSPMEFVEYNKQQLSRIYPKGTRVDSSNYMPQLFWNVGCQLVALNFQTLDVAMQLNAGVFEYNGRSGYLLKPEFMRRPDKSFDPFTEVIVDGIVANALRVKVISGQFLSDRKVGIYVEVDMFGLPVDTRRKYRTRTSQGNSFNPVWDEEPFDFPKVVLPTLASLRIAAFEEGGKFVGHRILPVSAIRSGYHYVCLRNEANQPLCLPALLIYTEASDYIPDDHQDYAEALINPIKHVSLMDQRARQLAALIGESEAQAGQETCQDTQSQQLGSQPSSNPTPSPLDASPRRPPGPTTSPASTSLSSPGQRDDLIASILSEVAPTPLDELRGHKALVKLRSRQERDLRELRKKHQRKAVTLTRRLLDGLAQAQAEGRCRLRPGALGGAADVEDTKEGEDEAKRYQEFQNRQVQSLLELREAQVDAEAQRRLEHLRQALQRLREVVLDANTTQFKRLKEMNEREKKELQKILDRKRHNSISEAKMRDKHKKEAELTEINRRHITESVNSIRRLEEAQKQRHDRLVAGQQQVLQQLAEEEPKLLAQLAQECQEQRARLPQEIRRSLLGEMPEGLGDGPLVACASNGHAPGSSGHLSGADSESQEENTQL
# PLC-gamma1 inh = PLC-gamma1 (human) inhibition, primary screen; inhibition, % at 12.2 µM; AID 720700; purified PLC-gamma1, fluorogenic substrate, fluorescence; 370,000 tested, 0.84% active; P19174; in the data active = inhibition above about 9.5%
# HGIII-sPLA2 inh = Blocks human group III sPLA2 activity | Q9NZ20 | QFRET BODIPY PC-A2 liposome hydrolysis, fluorescence | inhibition, % at 12.2 µM | 370,000 tested, 0.56% active;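 active = inhibition above mean plus 3 SD of compounds lying within the high and low control bounds, cut at about 19% in these data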;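 note: 0% = median of test compound wells and 100% = no enzyme DMSO wells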
# proKLK7 act = proKLK7 (human) activation, primary screen; purified proKLK7, EDANS-DABCYL substrate fluorescence; 100% is mature enzyme control, 0% vehicle; 370,000 tested, 0.9% active; P49862; activation, % at 7 µM;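 active = activation above the mean of all tested compounds plus 3 SD, computed per campaign excluding outliers beyond control limits, cut at about 13% in these data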
# KLK7 act conf = confirmation of human kallikrein-7 zymogen activators. 3,200 tested, 68% active. purified proKLK7, EDANS-DABCYL substrate fluorescence; scaled: vehicle 0, mature enzyme 100. activation, % at 7 µM. shares compounds with proKLK7 act;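 active = activation, as change over the incubation, above the mean of all tested compounds plus 3 SD, cut at about 13% in these data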
# EDANS interfere = fluorescence interference counter-screen for KLK7 activators; AID 686952; EDANS-DABCYL substrate fluorescence interference, no enzyme, 4 h; solvent 0%, active enzyme control 100%; shares compounds with proKLK7 act; 3,200 tested, 80% active; activation, % at 7 µM;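 active = activation above the all-compound mean plus 3 SD, ignoring values outside control-based bounds, cut at about 4.8% in these data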;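 note: value is the 4 h activation minus the activation read at time zero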
# EDANS interf = EDANS fluorescence interference in dose response, no enzyme; AID 720493; 250 tested, 20% active; EC50, µM; shares compounds with proKLK7 act; EDANS-DABCYL peptide fluorescence interference;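 active = compounds that raise the fluorescence signal in this interference counterscreen, with EC50 at or below 10 µM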;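 note: intact quenched peptide substrate alone read at 355 nm excitation and 520 nm emission; signal is fluorescence gain from T0 to T4 after four hours at room temperature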
# An asterisk follows results filed as active; i = inactive; nt = no result shown. Hits are enriched below; roughly 3.4% of the tested compounds scored in any of these assays.
SMILES,ADAM10 inh,ADAM17 inh,PLC-beta3 inh,PLC-gamma1 inh,HGIII-sPLA2 inh,proKLK7 act,KLK7 act conf,EDANS interfere,others
O=C(OCc1cn(Cc2cccc(F)c2F)nn1)N1CCOCC1,-6,-7,0,2,13,0,nt,nt,
CCCN1CCN(CCCNC(=O)c2cc3c(s2)-c2ccccc2OC3)CC1,i,i,i,i,-10,38*,71*,76*,
Cc1cccc(CNC(=O)c2ccc3c(c2)N(C)CCS3)c1,i,i,i,i,3,18*,-7,-6,
COc1ccccc1CCn1cnc(-c2ccc(F)cc2)c1CC(C)C,7,3,2,1,0,0,nt,nt,
CCN(CC)CCn1c2ccccc2c2cnc(N)c(C#N)c21,-427,-121,-174,-119,1,18*,7,3,
CCC[C@H]1[C@@H](NC(=O)c2cccc(Cl)c2)CC[C@@]23CCCN2C(=O)CCC[C@@H]13,2,-1,4,-2,-5,nt,nt,nt,
O=C(NCCO)[C@H](Cc1ccccc1)NC1(C(=O)NCCN2CCOCC2)CCCCC1,-3,-1,5,1,-2,nt,nt,nt,
COCC(=O)Nc1ncc(S(=O)(=O)c2ccc([N+](=O)[O-])cc2)s1,-2,-5,-6,0,-5,0,nt,nt,
CN1CCN(C(=O)c2cc3c(=O)n4ccccc4nc3s2)CC1,i,i,i,i,-3,48*,70*,71*,
COCCCNC(=O)c1c(N)n(-c2cccc(S(N)(=O)=O)c2)c2nc3ccccc3nc12,i,i,i,i,-24,20*,-20,-66,
OC(COc1ccc(OCc2ccccc2)cc1)CN1CCCCC1 (stereo not drawn),0,-3,2,1,-2,1,nt,nt,
CS(=O)(=O)NN1C(=O)c2ccccc2NC1c1ccccc1 (stereo not drawn),i,-219,i,-463,6,79*,10,15*,
COc1cc(NC(=O)c2ccccc2)c(C)cc1NC(=O)CSc1nnc(COc2ccccc2)n1Cc1ccco1,16,7,2,3,-18,0,nt,nt,
Cc1ccc2nc(-c3ccc(SCC(=O)O)nc3)[nH]c2c1,i,i,-405,-315,15,16*,23*,27*,
CCn1c(=O)c2cc(C(=O)N3CCN(C)CC3)sc2c2ccccc21,i,-139,-265,-202,11,28*,9,8.0*,
Cc1coc2c1c(C)cc1oc(=O)c(CC(=O)NCCC(=O)O)c(C)c12,i,-365,i,i,4,30*,64*,75*,
COC(=O)c1cccc(NC(=O)c2ccc(S(=O)(=O)N(C)c3ccccc3OC)cc2)c1,12,3,5,-1,-28,1,nt,nt,
CCOC(=O)c1cnn2c(C(F)(F)F)cc(-c3ccco3)nc12,i,-276,i,i,3,31*,26*,43*,
Cc1ccc(Cl)cc1NC(=O)N(C)CCOC(=O)Nc1cccc(Cl)c1,2,3,-1,4,-16,0,nt,nt,
COc1ccccc1C(=O)NNC(=S)Nc1ccccc1,-3,-2,-7,1,8,0,nt,nt,
OC(c1cccc(Cl)c1)c1nc(-c2ccc(F)c(Cl)c2)cs1 (stereo not drawn),9,7,-5,-2,-8,0,nt,nt,
CC(=O)Oc1ccc2c3c(c(=O)oc2c1C)CCCC3,-126,-55,-377,-324,-2,168*,531*,500*,
Cc1cc(C)n2cc(CSCc3ccccc3)nc2n1,i,-357,-351,-272,-1,14*,25*,21*,EDANS interf=>70
Cc1onc(-c2ccccc2)c1C(=O)NC(=S)NNC(=O)c1ccncc1,-12,-3,-6,-6,19,0,nt,nt,
CCOC(=O)Cn1c(C(F)(F)F)nc2nc(Cl)c(Cl)nc21,i,-394,-312,-227,11,34*,8,7.1*,
SMILES,ADAM10 inh,ADAM17 inh,PLC-beta3 inh,PLC-gamma1 inh,HGIII-sPLA2 inh,proKLK7 act,KLK7 act conf,EDANS interfere,others
CN(C(=O)c1ccc(NC(=O)Cc2cccc(NC(=O)C3CCN(C(=O)CCc4ccccc4)CC3)c2)cc1)C1CC1,-12,-1,1,3,-10,1,nt,nt,
CCOC(=O)C1=C(CN2CC(C)CC(C)C2)NC(=O)NC1c1ccc2c(c1)OCO2 (stereo not drawn),4,0,-1,4,1,1,nt,nt,
Nc1ccc(-c2ccc(C(=O)O)s2)cn1,i,i,-464,-419,1,19*,73*,82*,
CC1(C)CC(=O)c2cc(OCC(=O)NCc3cccnc3)ccc2O1,i,i,i,i,6,48*,62*,66*,
CN(C)CCNc1oc(-c2cccc(Cl)c2)nc1C#N,-497,-108,i,i,-8,59*,31*,34*,
COC(=O)[C@]12C[C@H](CC(=O)NCc3ccc(C)o3)C(=O)N(CCC3=CCCCC3)C1=C[C@H](COCc1ccccc1)O[C@@H]2C,10,2,-1,-1,-16,0,nt,nt,
COc1ccc2sc(-c3ccc(S(C)(=O)=O)cc3)c(C(=O)NCCCN3CCCC3=O)c2c1,-86,-24,-83,-61,7,3,nt,nt,
Cc1ccc(C)c(NC(=O)CN(C)C(=O)c2ccc(S(=O)(=O)N(C)c3ccccc3)cc2)c1,-15,-5,0,1,-1,0,nt,nt,
CCC(NC(=O)CCc1c(C)c2cc3c(C)c(C)oc3cc2oc1=O)C(=O)N[C@@H](Cc1ccccc1)C(=O)O (stereo partly drawn),-299,-72,-419,-313,-11,14*,13*,8.7*,EDANS interf=>70
CCn1cc(C2C(C(=O)Nc3ccc(Br)cn3)=C(C)NC3=C2C(=O)CCC3)c(C)n1 (stereo not drawn),i,-206,-332,-318,9,16*,17*,17*,
CSc1ccc(/C=C/C(=O)OCC(=O)NCC2CCCO2)cc1 (stereo not drawn),i,-313,-441,-359,4,18*,14*,16*,
COc1ccc(OC)c(/C=C/C(=O)OCC(=O)N2CCCCC2)c1,-157,-44,i,i,3,22*,14*,14*,
O=C(CCN=C1NS(=O)(=O)c2ccccc21)OCC(=O)c1ccccc1,4,-6,-8,-3,7,-1,nt,nt,
CCOc1ccc(/C=N/NC(=O)c2nnn(-c3nonc3N)c2-c2cccs2)cc1,-2,-4,-70,-46,-8,80*,-28,-231,
CCN(CC(=O)Nc1cc(Cl)ccc1C)C(=O)C1CC(=O)N(Cc2ccccc2)C1 (stereo not drawn),-3,-7,-8,1,6,0,nt,nt,

# Screening results as filed in PubChem.
